From the supplement of paper PMC10849652
Targets with a hit are over-represented here; the source holds about 7,900 in all. About 0.6% of all pairs of compound and target were hits. Values without a mark were called inactive.

Columns and labels:
Assay in all cases: log2 fold change, soluble protein after heating vs DMSO (PISA); higher = thermal stabilisation; K562 cells, 10 uM, 30 min; active = over 0.2 and 3.5 SD of the protein, either way, in both replicates (recomputed)
[1] = compound: CC1=C(C=C(C=C1)NC(=O)C2=CC(=CC=C2)C(C)(C)C#N)NC3=CC4=C(C=C3)N=CN(C4=O)C
In short: (§1)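 Thermal stability values are relative to control samples and come from duplicates. They are expressed as log2 fold changes. For measurement, K562 cells (2×10^6 cells/mL) received 10 μM compound for 30 min, and aliquots were heated for 3 min over 48°C-58°C, pooled, and extracted at 4°C in PBS with 0.5% NP-40. Soluble protein, the supernatant after 21,000xg for 90 min, was quantified by TMTpro 16plex LC-MS/MS with equalised channel sums.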

[2] = compound: CC1=C(C=C(C=C1)NC(=O)C2=CC(=CC=C2)N(C)C)NC(=O)C3=CC=C(C=C3)O
In short: as §1

[3] = compound: CC1=CC=C(C=C1)SC2=C3C=C(SC3=CN=C2)C(=O)N
In short: as §1

[4] = compound: CC1=NC(=CC=C1)C2=C(N=C(N2)C(C)(C)C)C3=CC4=NC=CN=C4C=C3
In short: as §1

Nexturastat A = compound: CCCCN(Cc1ccc(C(=O)NO)cc1)C(=O)Nc1ccccc1 [Nexturastat A]
In short: as §1

vemurafenib = compound: CCCS(=O)(=O)Nc1ccc(F)c(C(=O)c2c[nH]c3ncc(-c4ccc(Cl)cc4)cc23)c1F [vemurafenib]
In short: as §1

[5] = compound: CCCS(=O)(=O)Nc1ccc(F)c(C(=O)c2c[nH]c3ncc(Cl)cc23)c1F
In short: as §1

[6] = compound: CCCc1cc(C)[nH]c(=O)c1CNC(=O)c1cc(-c2ccnc(N3CCN(C)CC3)c2)cc2c1cnn2C(C)C
In short: as §1

givinostat = compound: CCN(CC)Cc1ccc2cc(COC(=O)Nc3ccc(C(=O)NO)cc3)ccc2c1 [givinostat]
In short: as §1

barasertib = compound: CCN(CCCOc1ccc2c(Nc3cc(CC(=O)Nc4cccc(F)c4)[nH]n3)ncnc2c1)CCOP(=O)(O)O [barasertib]
In short: as §1

UniProt Q9H000, sequence (Q9H000 whole entry, looked up): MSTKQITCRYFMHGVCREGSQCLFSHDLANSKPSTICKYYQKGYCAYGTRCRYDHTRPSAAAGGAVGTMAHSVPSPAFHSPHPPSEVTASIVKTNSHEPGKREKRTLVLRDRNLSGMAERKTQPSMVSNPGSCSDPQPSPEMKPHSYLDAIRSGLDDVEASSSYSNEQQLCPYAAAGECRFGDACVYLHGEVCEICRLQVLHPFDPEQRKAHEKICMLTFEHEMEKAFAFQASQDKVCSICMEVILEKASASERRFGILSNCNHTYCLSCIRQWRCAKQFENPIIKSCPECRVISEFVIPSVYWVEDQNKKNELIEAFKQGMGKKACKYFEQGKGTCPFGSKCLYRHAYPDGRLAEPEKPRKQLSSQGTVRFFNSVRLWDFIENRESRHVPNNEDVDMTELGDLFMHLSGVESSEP
UniProt Q9BZQ8, sequence (Q9BZQ8 whole entry, looked up): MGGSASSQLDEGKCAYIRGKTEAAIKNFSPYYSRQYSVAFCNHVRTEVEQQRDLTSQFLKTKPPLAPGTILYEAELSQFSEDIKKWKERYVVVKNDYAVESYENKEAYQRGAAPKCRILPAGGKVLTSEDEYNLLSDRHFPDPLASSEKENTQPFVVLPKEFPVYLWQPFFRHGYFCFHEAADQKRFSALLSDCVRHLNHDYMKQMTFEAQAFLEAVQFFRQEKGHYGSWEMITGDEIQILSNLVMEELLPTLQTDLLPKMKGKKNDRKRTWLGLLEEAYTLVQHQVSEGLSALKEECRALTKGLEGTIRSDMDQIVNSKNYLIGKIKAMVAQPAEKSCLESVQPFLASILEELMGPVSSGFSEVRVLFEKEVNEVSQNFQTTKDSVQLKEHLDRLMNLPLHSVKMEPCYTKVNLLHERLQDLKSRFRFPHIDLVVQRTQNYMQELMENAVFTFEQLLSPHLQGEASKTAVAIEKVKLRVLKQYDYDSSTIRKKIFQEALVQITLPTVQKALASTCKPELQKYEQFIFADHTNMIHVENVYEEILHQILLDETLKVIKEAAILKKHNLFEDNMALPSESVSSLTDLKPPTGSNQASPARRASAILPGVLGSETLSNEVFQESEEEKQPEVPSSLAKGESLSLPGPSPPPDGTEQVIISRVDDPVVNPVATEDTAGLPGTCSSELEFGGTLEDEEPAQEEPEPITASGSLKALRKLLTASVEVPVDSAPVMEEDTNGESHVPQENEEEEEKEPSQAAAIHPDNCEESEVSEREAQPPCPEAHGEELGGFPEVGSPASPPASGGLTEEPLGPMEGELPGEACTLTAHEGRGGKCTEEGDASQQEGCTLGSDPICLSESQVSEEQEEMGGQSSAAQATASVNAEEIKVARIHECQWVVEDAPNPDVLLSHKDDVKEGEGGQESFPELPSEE
UniProt Q5TFE4, sequence (Q5TFE4 whole entry, looked up): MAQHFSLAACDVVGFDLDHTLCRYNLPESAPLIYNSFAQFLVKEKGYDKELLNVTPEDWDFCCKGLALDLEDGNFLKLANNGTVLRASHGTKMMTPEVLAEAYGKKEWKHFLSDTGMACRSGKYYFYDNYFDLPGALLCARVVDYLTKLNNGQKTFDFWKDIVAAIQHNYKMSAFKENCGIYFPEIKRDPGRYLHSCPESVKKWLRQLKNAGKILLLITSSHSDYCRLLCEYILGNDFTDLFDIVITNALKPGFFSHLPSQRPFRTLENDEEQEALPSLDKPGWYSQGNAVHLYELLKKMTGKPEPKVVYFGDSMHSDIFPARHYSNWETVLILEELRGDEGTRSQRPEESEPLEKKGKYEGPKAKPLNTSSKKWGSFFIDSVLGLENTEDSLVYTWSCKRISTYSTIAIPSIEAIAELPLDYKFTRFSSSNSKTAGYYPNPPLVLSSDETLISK
UniProt P17568, sequence (P17568 whole entry, looked up): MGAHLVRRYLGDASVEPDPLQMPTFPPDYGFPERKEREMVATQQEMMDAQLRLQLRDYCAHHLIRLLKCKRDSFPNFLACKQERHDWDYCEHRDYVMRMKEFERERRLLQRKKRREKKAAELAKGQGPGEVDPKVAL
UniProt Q9NRP0, sequence (Q9NRP0 whole entry, looked up): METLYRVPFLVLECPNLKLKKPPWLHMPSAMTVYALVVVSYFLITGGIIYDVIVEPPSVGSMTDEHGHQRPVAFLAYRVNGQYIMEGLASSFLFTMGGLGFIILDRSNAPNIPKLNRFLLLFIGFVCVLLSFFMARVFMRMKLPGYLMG
UniProt Q9Y314, sequence (Q9Y314 whole entry, looked up): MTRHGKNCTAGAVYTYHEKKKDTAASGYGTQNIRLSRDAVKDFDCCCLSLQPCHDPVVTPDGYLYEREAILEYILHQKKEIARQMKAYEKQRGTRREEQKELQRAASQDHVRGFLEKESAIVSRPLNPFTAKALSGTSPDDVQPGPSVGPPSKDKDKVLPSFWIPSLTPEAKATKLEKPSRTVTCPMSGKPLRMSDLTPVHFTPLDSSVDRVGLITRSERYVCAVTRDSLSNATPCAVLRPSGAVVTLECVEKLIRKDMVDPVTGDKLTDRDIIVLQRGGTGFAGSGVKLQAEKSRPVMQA
UniProt P20585, sequence (P20585 whole entry, looked up): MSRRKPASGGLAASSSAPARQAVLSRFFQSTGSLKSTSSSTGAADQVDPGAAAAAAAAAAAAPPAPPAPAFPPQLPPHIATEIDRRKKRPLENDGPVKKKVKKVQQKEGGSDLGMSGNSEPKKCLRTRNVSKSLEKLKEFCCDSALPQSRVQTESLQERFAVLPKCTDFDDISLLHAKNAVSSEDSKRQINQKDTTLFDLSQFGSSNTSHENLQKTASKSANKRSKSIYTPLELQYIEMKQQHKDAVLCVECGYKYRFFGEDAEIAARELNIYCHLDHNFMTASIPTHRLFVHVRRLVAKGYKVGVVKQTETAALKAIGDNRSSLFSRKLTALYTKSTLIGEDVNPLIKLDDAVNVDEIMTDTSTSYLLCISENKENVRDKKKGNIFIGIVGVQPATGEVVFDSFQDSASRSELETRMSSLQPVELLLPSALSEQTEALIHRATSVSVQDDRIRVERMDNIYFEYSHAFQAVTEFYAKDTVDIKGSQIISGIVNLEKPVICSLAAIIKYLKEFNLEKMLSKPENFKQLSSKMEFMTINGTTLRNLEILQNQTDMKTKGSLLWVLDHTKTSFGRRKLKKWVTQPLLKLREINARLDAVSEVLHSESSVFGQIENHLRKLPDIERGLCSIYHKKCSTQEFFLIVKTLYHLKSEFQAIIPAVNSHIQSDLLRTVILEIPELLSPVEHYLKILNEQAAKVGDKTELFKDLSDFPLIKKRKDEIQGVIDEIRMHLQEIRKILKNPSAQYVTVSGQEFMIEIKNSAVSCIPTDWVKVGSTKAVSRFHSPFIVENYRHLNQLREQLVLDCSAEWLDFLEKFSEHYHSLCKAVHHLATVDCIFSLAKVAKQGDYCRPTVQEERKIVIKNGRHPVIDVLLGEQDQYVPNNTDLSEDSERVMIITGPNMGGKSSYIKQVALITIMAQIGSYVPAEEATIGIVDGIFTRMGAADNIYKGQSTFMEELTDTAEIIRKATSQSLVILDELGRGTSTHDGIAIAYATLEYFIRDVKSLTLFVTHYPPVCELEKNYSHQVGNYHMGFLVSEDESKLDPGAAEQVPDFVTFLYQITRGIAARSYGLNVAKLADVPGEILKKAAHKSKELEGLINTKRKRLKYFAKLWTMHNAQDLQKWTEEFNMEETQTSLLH
UniProt Q16795, sequence (Q16795 whole entry, looked up): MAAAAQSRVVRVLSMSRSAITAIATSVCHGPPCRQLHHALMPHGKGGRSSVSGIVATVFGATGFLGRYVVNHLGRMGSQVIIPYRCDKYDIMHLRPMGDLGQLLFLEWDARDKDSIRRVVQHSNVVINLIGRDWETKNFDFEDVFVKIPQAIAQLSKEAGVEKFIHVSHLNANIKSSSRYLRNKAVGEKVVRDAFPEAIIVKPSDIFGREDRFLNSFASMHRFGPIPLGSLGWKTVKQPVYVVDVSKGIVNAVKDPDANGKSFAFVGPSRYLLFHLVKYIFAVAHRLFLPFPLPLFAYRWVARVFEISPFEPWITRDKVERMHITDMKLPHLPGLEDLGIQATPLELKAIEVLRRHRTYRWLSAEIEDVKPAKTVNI
UniProt Q15102, sequence (Q15102 whole entry, looked up): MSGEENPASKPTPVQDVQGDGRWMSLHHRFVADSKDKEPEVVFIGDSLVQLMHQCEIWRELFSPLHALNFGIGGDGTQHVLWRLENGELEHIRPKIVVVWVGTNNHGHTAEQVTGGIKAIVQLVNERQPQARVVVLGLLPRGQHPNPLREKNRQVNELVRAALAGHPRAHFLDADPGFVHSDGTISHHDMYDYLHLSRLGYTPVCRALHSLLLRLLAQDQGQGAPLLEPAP
UniProt Q9NR45, sequence (Q9NR45 whole entry, looked up): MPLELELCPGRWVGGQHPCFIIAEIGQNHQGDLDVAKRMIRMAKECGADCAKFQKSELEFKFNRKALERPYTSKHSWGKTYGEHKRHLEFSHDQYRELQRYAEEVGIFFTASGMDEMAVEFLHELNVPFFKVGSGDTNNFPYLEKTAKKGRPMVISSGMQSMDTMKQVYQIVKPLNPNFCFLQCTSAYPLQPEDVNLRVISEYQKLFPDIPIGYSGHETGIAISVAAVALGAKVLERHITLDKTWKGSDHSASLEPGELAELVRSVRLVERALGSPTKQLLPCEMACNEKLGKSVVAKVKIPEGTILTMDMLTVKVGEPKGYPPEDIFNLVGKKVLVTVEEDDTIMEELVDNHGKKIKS
UniProt Q9BUB5, sequence (Q9BUB5 whole entry, looked up): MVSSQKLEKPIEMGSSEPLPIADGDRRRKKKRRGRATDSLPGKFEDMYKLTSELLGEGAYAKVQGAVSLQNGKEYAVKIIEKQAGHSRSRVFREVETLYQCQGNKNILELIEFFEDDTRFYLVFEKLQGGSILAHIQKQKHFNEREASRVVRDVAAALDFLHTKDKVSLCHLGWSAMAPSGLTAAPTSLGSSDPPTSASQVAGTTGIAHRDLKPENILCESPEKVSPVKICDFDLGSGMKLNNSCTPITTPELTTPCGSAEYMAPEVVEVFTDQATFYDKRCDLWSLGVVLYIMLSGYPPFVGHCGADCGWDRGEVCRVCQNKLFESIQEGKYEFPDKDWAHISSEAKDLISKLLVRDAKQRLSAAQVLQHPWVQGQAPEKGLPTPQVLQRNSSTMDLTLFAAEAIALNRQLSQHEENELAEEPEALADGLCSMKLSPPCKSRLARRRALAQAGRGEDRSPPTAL

Target | log2 fold change [1] | log2 fold change [2] | log2 fold change [3] | log2 fold change [4] | log2 fold change (Nexturastat A) | log2 fold change (vemurafenib) | log2 fold change [5] | log2 fold change [6] | log2 fold change (givinostat) | log2 fold change (barasertib)
NUDT1 (UniProt P36639) | -0.016 | -0.058 | -0.064 | -0.164 | -0.086 | -0.004 | 0.209 | -0.026 | -0.042 | -0.03
NIBAN1 (UniProt Q9BZQ8) | 0.05 | -0.036 | 0.102 | 0.01 | 0.077 | 0.046 | 0.083 | 0.039 | 0.05 | 0.063
NCAPD2 (UniProt Q15021) | 0.057 | -0.032 | 0.012 | -0.013 | 0.058 | 0.119 | 0.041 | 0.101 | 0.077 | 0.03
OXSR1 (UniProt O95747) | 0.019 | -0.11 | 0.014 | 0.004 | -0.021 | 0.037 | 0.038 | 0.007 | 0.055 | 0.035
NDUFA9 (UniProt Q16795) | 0.023 | -0.036 | 0.019 | 0.04 | -0.095 | 0.009 | 0.039 | -0.044 | 0.041 | 0.026
MRPS35 (UniProt P82673) | -0.016 | -0.013 | -0.04 | -0.007 | 0.167 | -0.063 | -0.022 | 0.149 | 0.017 | -0.034
NUMBL (UniProt Q9Y6R0) | 0.011 | -0.045 | -0.018 | -0.081 | 0.121 | -0.144 | -0.005 | 0.249 | 0 | 0.069
NAT14 (UniProt Q8WUY8) | 0.012 | -0.054 | 0.011 | 0.031 | 0.227 | 0.054 | -0.051 | -0.103 | -0.043 | 0.027
MRPS5 (UniProt P82675) | 0.08 | -0.086 | -0.005 | 0.004 | 0.159 | -0.048 | 0.062 | 0.016 | 0.013 | 0.023
NCKAP1 isoform 2 (UniProt Q9Y2A7) | 0.039 | 0.009 | 0.004 | 0.033 | 0.02 | 0.036 | 0.015 | 0.064 | 0.021 | -0.009
MSH6 (UniProt P52701) | 0.076 | -0.078 | 0.112 | 0.108 | -0.049 | 0.119 | 0.194 | 0.03 | 0.35 | 0.171
MKRN2 (UniProt Q9H000) | 0.147 | 0.059 | -0.002 | 0.086 | 0.091 | 0.095 | 0.035 | -0.045 | 0.083 | -0.098
OGFOD1 (UniProt Q8N543) | -0.013 | -0.01 | 0.013 | 0.033 | -0.061 | -0.01 | -0.006 | 0.006 | -0.112 | 0.009
MKNK1 (UniProt Q9BUB5) | -0.008 | -0.051 | 0.03 | 0.115 | -0.094 | 0.021 | 0.035 | 0.022 | 0.012 | 0.033
NMT1 (UniProt P30419) | -0.012 | -0.006 | -0.012 | 0.021 | -0.036 | -0.013 | 0 | 0.023 | -0.284 (active) | -0.015
MSH3 (UniProt P20585) | 0.029 | -0.033 | 0.021 | -0.101 | -0.015 | 0.019 | 0.053 | -0.013 | 0.002 | -0.001
NR2C2 isoform 2 (UniProt P49116) | -0.017 | 0.029 | 0.114 | -0.034 | -0.23 (active) | -0.023 | 0.03 | 0.04 | -0.073 | 0.028
NSDHL (UniProt Q15738) | 0.073 | -0.005 | 0.029 | -0.001 | -0.111 | 0.07 | -0.027 | -0.031 | -0.013 | -0.004
NRDC isoform 2 (UniProt O43847) | 0.001 | -0.053 | 0.01 | 0.03 | 0 | 0.047 | 0.051 | 0.021 | 0.017 | 0.037
NUP210 (UniProt Q8TEM1) | -0.029 | 0.052 | 0.084 | 0.035 | -0.08 | -0.002 | 0.058 | -0.05 | -0.017 | 0.029
NDUFA7 (UniProt O95182) | -0.013 | 0 | -0.007 | -0.021 | -0.035 | -0.045 | 0.019 | -0.079 | -0.024 | -0.011
NT5DC1 (UniProt Q5TFE4) | 0.149 | -0.018 | -0.019 | 0.021 | -0.068 | -0.001 | -0.016 | -0.003 | 0.004 | -0.039
PAFAH1B3 (UniProt Q15102) | 0 | -0.096 | 0.098 | 0.03 | 0.019 | -0.014 | -0.012 | 0.005 | -0.022 | 0.035
OSTC (UniProt Q9NRP0) | 0.001 | 0.001 | 0.047 | 0.058 | -0.114 | -0.115 | 0.068 | -0.058 | 0.076 | 0.061
OSBPL8 (UniProt Q9BZF1) | 0.209 | 0.011 | 0.009 | -0.027 | 0.109 | 0.074 | 0.035 | 0.309 | -0.03 | 0.094
NDUFB7 (UniProt P17568) | 0.037 | -0.006 | 0.063 | 0.027 | 0.023 | 0.018 | -0.014 | -0.124 | -0.367 (active) | -0.012
MYH11 isoform 2 (UniProt P35749) | 0.009 | 0.057 | -0.003 | 0.004 | -0.014 | 0.051 | -0.006 | -0.253 | 0.032 | 0.057
MRPS31 (UniProt Q92665) | -0.015 | -0.012 | -0.041 | -0.017 | 0.111 | -0.041 | 0.054 | -0.012 | 0.009 | -0.007
NOSIP (UniProt Q9Y314) | 0.02 | -0.2 | 0.032 | 0.012 | 0.149 | 0.247 | 0.168 | 0.047 | 0.14 | 0.197
NANS (UniProt Q9NR45) | 0.063 | -0.02 | 0.035 | 0.007 | -0.196 | -0.001 | 0.026 | 0.007 | -0.025 | 0.01
